# Data taken from PubChem BioAssay (Tox21).
# Records with an inconclusive call do not appear. Values without a mark were called inactive. Unless noted, the call rests on the fitted dose curve.
# Experiment: cAMP Responsive Elements (CRE) small molecule agonists, cell-based qHTS assay (AID 1963590)
# Settings: CRE-bla HEK293T, beta-lactamase FRET ratio, 3 h; series mostly up to 92.4 µM; activation: at the top concentration
# Method in brief: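 Cell line: CRE-bla HEK 293T; medium DMEM/10% dialyzed FBS/0.1 mM NEAA/1 mM pyruvate/25 mM HEPES; 3 h compound exposure; beta-lactamase FRET readout after 2 h substrate loading at RT.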
# On the % scale 0 is the no-effect control and ±100 the full control effect.
row,SMILES,activation
1,CC(=O)c1c(C)cc(C(C)(C)C)cc1C,-0.487%
2,COc1ccc(C2C(=O)c3ccccc3C2=O)cc1,0.318% [at 42.5 µM]
3,CCCCCc1ccco1,-1.86% [at 42.5 µM]
4,CN(CCOc1ccc(NS(C)(=O)=O)cc1)CCc1ccc(NS(C)(=O)=O)cc1,0.0471% [at 42.5 µM]
5,CN(C)CCc1c[nH]c2ccc(C[C@H]3COC(=O)N3)cc12,0.554% [at 42.5 µM]
6,Cc1ncc(CO)c(C=O)c1O,-1.66% [at 42.5 µM]
7,O=CN1CCCCC1,0.466%
8,Cc1cccc([N+](=O)[O-])c1C(=O)O,2.22%
9,c1ccc(C(O[C@H]2CCCN(CCc3ccc4c(c3)OCO4)C2)c2ccccc2)cc1,0.0773% [at 42.5 µM]
10,CCCCCCOC(=O)CCCCC(=O)OCCCCCC,0.0435%
11,CC(C)C(=O)OCc1ccccc1,0.0128%
12,CN(C)[C@@H]1C(=O)C(C(=O)NCN2CCCC2)=C(O)[C@@]2(O)C(=O)C3=C(O)c4c(O)cccc4[C@@](C)(O)C3C[C@@H]12 (some centres not stated),0.193% [at 42.5 µM]
13,CC(=O)OC1CCCCC1,0.0644%
14,CCCCCCCCOC(C)=O,0.762%
15,CCOC(=O)C(C)(C)C,0.0864%
16,CCCCCCCCN(C)CCCCCCCC,-1.08%
17,CCN(CC)c1ccc(C=O)cc1,0.983%
18,COc1ccc(C)cc1[N+](=O)[O-],1.96%
19,CCOc1cccc(N)c1,0.207%
20,CCCCCCCCCCCC(C)=O,-0.807%
21,CC(=O)Oc1ccc(C(C)=O)cc1,-2.33%
22,CCOC(=O)CCC(=O)OCC,-1.44%
23,C=CC(OCC)OCC,1.63%
24,CN1CCC[C@@H]1Cc1c[nH]c2ccc(CCS(=O)(=O)c3ccccc3)cc12,1.19% [at 42.5 µM]
25,CCCCCCCCCC(=O)OCC,0.434%

# Experiment: cAMP Responsive Elements (CRE) small molecule antagonists, cell-based qHTS assay (AID 1963591; active means well fitted inhibition curve with a large enough effect in the signal ratio in the repeat runs, not every such curve was filed as active; the % refers to the signal ratio)
# Settings: CRE-bla HEK293T, beta-lactamase FRET ratio; series mostly up to 92.4 µM; activity change, negative = inhibition: at the top concentration
# Method in brief: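 Inhibition of NKH477-driven (0.25 uM final) CRE-beta-lactamase signal in HEK293T cells, 3 h compound exposure at 37 °C, detected by FRET substrate fluorescence.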
row,SMILES,"activity change, negative = inhibition"
1,Cc1cc(C)c(NC(=O)CN(CC(=O)O)CC(=O)O)c(C)c1Br,-2.43% [at 42.4 µM]
2,CC(=O)c1c(C)cc(C(C)(C)C)cc1C,-2.07%
3,COc1ccc(C2C(=O)c3ccccc3C2=O)cc1,0.455% [at 42.4 µM]
4,CCCCCc1ccco1,-5.3% [at 42.4 µM]
5,CN(CCOc1ccc(NS(C)(=O)=O)cc1)CCc1ccc(NS(C)(=O)=O)cc1,0.637% [at 42.4 µM]
6,CN(C)CCc1c[nH]c2ccc(C[C@H]3COC(=O)N3)cc12,6.1% [at 42.4 µM]
7,O=CN1CCCCC1,2.38%
8,Oc1ccc(-c2ccc(O)cc2)cc1,0.454%
9,Cc1cccc([N+](=O)[O-])c1C(=O)O,-5.3%
10,c1ccc(C(O[C@H]2CCCN(CCc3ccc4c(c3)OCO4)C2)c2ccccc2)cc1,7.65% [at 42.4 µM]
11,CC(CCc1ccc(O)cc1)NCCc1ccc(O)c(O)c1 (configuration not stated),5.18% [at 42.4 µM]
12,CCC(C)CCCC(C)(C)O (configuration not stated),-7.99%
13,CCCCCCOC(=O)CCCCC(=O)OCCCCCC,-7.84%
14,CCOc1ccc(NC(=O)OC(C)C)cc1OCC,3.23%
15,CC(C)C(=O)OCc1ccccc1,5.46%
16,CN(C)[C@@H]1C(=O)C(C(=O)NCN2CCCC2)=C(O)[C@@]2(O)C(=O)C3=C(O)c4c(O)cccc4[C@@](C)(O)C3C[C@@H]12 (some centres not stated),-1.07% [at 42.4 µM]
17,CC(=O)OC1CCCCC1,-0.949%
18,CCCCCCCCOC(C)=O,-8.84%
19,CCOC(=O)C(C)(C)C,-9.92%
20,CCCCCCCCN(C)CCCCCCCC,-3.87%
21,COc1cc2nc(Cl)nc(N)c2cc1OC,0.1% [at 42.4 µM]
22,CCN(CC)c1ccc(C=O)cc1,-3.83%
23,CCOc1cccc(N)c1,1.61%
24,CCCCCCCCCCCC(C)=O,-8.08%
25,CC(=O)Oc1ccc(C(C)=O)cc1,1.04%
26,CN1CCC[C@@H]1Cc1c[nH]c2ccc(CCS(=O)(=O)c3ccccc3)cc12,-0.0081% [at 42.4 µM]
27,CCCCCCCCCC(=O)OCC,-1.26%
